ERK EGF inh: qHTS Assay for Inhibitors of the ERK Signaling Pathway using a Homogeneous Screening Assay; Stimulation with EGF; 130,000 compounds, 0.41% hits; AID 1454, 2008; Potency, µM (top dose mostly 11.5 µM), actives largely listed as inhibitors; HEK293-V1b, EGF-stimulated phospho-ERK AlphaScreen; further: nearly all actives have a fitted effect of over 55% in size
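HEK293 cells stably expressing V1b receptor, serum-reduced (1% FBS) overnight, got compound for 30 min at 37C, then 25 nM EGF for 5 min. Lysate phospho-ERK read by AlphaScreen SureFire; AC50 from Hill fits.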
pERK EGF inh: Confirmation Concentration-Response Assay for Inhibitors of the ERK Signaling Pathway using a Homogeneous Screening Assay; Stimulation with EGF | HEK293 EGF-stimulated ERK phosphorylation, AlphaScreen | shares compounds with ERK EGF inh | Potency, µM (titrated, usually from 57.5 µM), actives largely listed as inhibitors | 60 compounds, 60% hits
c-Raf inh: Assay for Inhibitors of the ERK Signaling Pathway using a Homogeneous Screening Assay: c-Raf Inhibition | 70 tested, under 10 active | shares compounds with ERK EGF inh | c-Raf kinase inhibition, homogeneous biochemical assay | activity change, negative = inhibition, % at 76.9 µM
Target sequence (P04049 whole entry, looked up): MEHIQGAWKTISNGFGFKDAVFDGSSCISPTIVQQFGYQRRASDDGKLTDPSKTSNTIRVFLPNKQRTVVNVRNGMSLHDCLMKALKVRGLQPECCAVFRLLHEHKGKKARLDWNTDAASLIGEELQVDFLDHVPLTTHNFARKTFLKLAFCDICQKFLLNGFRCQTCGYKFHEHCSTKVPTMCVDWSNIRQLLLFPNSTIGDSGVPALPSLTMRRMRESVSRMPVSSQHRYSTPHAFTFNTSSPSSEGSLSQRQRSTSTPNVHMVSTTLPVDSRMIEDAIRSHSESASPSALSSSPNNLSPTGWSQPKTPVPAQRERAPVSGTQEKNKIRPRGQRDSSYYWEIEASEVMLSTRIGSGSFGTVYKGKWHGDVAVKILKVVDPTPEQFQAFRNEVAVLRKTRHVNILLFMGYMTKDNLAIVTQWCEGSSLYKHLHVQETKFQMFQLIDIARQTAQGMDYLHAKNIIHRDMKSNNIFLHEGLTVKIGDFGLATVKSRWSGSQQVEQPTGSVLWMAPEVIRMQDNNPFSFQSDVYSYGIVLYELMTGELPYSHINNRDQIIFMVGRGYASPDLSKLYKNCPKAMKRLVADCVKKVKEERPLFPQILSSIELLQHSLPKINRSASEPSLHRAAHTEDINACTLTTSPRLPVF
MEK1 kinase inh: Assay for Inhibitors of the ERK Signaling Pathway using a Homogeneous Screening Assay: MEK Inhibition; Potency, µM (doses to about 76.9 µM), most hits filed as inhibitors; shares compounds with ERK EGF inh; homogeneous MEK kinase activity assay, ERK pathway; 70 tested, under 10 active; AID 1732, 2009
Each line names hits and unclear results; the compound was inactive in the other large screens (follow-up assays come after a bar, where shown); ! = not confirmed by another sample. This is one part of a sample in which hits are shown more often than they occur. The call rests on the fitted dose curve; in most records, active means well fitted curve in the direction sought with a large enough effect; inconclusive means small, poorly fitted or top-dose-only effect, or another doubt; inactive means no such curve, though single readings can be large; an effect the other way counts as inactive or inconclusive.

O=C(c1ccncc1)N1CCC[C@@]2(CCN(Cc3nccs3)C2)C1	none
CCCCC/C=C\C/C=C\C/C=C\C/C=C\CCCC(=O)N[C@H](C)CO	none
CN1CC(CNC(=O)OCc2ccccc2)CC2c3cccc4c3c(cn4C)CC21 (stereo unspecified)	none
CCN1C[C@]2(C)CC[C@H](O)[C@@]34C5C[C@@H]6[C@@H](OC)C[C@@](O)(C5[C@H]6O)[C@@H](CC23)[C@@H]14 (stereo partly specified)	none
O=c1ccc2cc(O[C@H]3OC(CO)C(O)C(O)C3O)c(O)cc2o1 (stereo partly specified)	none
Cc1cc(C=C2C(=O)NC(=S)NC2=O)c(C)n1-c1ccc2c(c1)OCO2	none
CC1=CC(=O)c2c(O)cccc2C1=O	ERK EGF inh 5.62µM! | pERK EGF inh 7.08µM | c-Raf inh inconclusive | MEK1 kinase inh inconclusive
CC1CC(C)C(=O)[C@H](C(O)CC2CC(=O)NC(=O)C2)C1 (stereo partly specified)	none
CN1CCCC2(CCN(C(=O)c3ccco3)CC2)C1	none
Cc1ccsc1C(=O)C1CCCN(Cc2sc(N(C)C)nc2Cl)C1 (stereo unspecified)	ERK EGF inh 20µM
N[C@H](CCP(=O)(O)O)C(=O)O	none
CCCCCCCCCCCCCCCCOC[C@@H](O)COP(=O)([O-])OCC[N+](C)(C)C	none
Cc1ccsc1C(=O)C1CCCN(Cc2cnc(N(C)C)s2)C1 (stereo unspecified)	none
CN1C(=O)CCS(=O)(=O)[C@H]1c1ccc(Cl)cc1	none
Oc1ccc2c3c1O[C@H]1c4[nH]c5ccccc5c4C[C@@]4(O)C(C2)N(CC2CC2)CCC314 (stereo partly specified)	none
COc1ccccc1CN1CC[C@@]2(CCCN(C(=O)Oc3ccccc3)C2)C1	none
COC[C@H]1OC(=O)c2coc3c2[C@@]1(C)C1=C(C3=O)[C@H]2CCC(=O)[C@@]2(C)C[C@H]1OC(C)=O	none
c1ccc(-c2cc(-c3ccccc3)[n+](-c3ccccc3)c(-c3ccccc3)c2)cc1	ERK EGF inh 22.4µM
ClC1=C(Cl)C(Cl)=C(Cl)C1=C/C=C/c1ccccc1	ERK EGF inh 11.2µM
CC[C@@H](CO)NC(=O)[C@H]1C=C2c3cccc4c3c(cn4C)C[C@H]2N(C)C1	none
C[C@]12CCC3C(C=CC4=CC(=O)CC[C@]43C)C1CC[C@]2(O)CCC(=O)O (stereo partly specified)	none
CCC(C)C(=O)OC1C(O)C2C(CN3CC(C)CCC3[C@]2(C)O)C2C[C@]34O[C@@]5(O)C(OC(=O)C(C)(O)CC)CCC3(C)C5C(OC(C)=O)C(OC(C)=O)C4[C@@]21O (stereo partly specified)	none
Cc1ccccc1-n1c(/C=C/c2ccccn2)nc2ccccc2c1=O	none
CC(=O)O[C@@H]1C[C@@]2(C)C(c3ccoc3)C[C@H]3O[C@]32[C@]2(C)C(=O)C(O)=C3C(C)(C)C(=O)C=C[C@]3(C)C12 (stereo partly specified)	none
N#Cc1ccc(CN2CC3(CCNCC3)C2)cc1	none
CN1C2CCC1/C(=C/c1ccccn1)C(=O)/C2=C\c1ccccn1	ERK EGF inh 14.1µM
CN[C@@H](Cc1c[nH]c2ccccc12)C(=O)O	none
OCC[n+]1c2ccccc2nc2ccc(N3CCOCC3)cc21	ERK EGF inh 14.1µM
C=C(C)CN1CC[C@@]23c4c5ccc(O)c4O[C@H]2c2[nH]c4ccccc4c2C[C@]3(O)[C@@H]1C5	none
CC(C)[C@]1(NC(=O)[C@@H]2C=C3c4cccc5[nH]cc(c45)C[C@H]3N(C)C2)O[C@@]2(O)C3CCCN3C(=O)[C@H](Cc3ccccc3)N2C1=O (stereo partly specified)	none
O=C(/C=C\c1ccc(Cl)cc1)N[C@@]12CCC(=O)[C@@H]3Oc4c(O)ccc5c4[C@@]31CCN(CC1CC1)[C@@H]2C5	none
C=C(C)CN1CC[C@]23c4c5ccc(O)c4O[C@H]2c2[nH]c4ccccc4c2C[C@@]3(O)C1C5	ERK EGF inh 15.8µM
O=CN1CCCCC1C1CC[C@H]2CCCCN2C1 (stereo partly specified)	none
O=C1NC(=O)C(=Cc2ccccc2Oc2ccc(F)cc2)C(=O)N1	ERK EGF inh 3.98µM | pERK EGF inh inactive | c-Raf inh inactive | MEK1 kinase inh inconclusive
COP(=S)(OC)Oc1ccc([N+](=O)[O-])cc1	none
O=C(Oc1ccccc1)N1CCC[C@@]2(CCN(Cc3ccccc3)C2)C1	none
CC1=C(O)C(=O)[C@H]2O[C@@H]2C1=O	none
O=C1NC(=O)C(=Cc2coc3ccccc3c2=O)C(=O)N1	none
O=C1NC(=S)NC(=O)C1=Cc1cccc2cc3ccccc3cc12	ERK EGF inh 28.2µM
C[n+]1c(-c2ccccc2)cc(-c2ccc(Cl)cc2)cc1-c1ccccc1	none
CN(C)C1C(=O)C(C(N)=O)=C(O)[C@@]2(O)C(=O)C3=C(O)c4c(O)cccc4[C@@](C)(O)C3[C@H](O)C12 (stereo partly specified)	none
CN(C)c1ccc(C=C2C(=O)NC(=S)NC2=O)cc1[N+](=O)[O-]	none
N#CC(C#N)=NNc1ccc(OC(F)(F)F)cc1	none
O=C1NC(=O)C(=Cc2csc3ccccc23)C(=O)N1	none
Cc1noc(C)c1C(=O)N1CCC2(CCCN(CC(C)C)C2)CC1	none
CCC1CN2CCC1CC2C(O)c1ccnc2ccccc12 (stereo unspecified)	none
c1cc(CN2CC3(CCNCC3)C2)ccn1	none
O=C1C(Cl)=C(Cl)C(=O)C(Cl)=C1Cl	ERK EGF inh 10µM
Cc1ccsc1C(=O)C1CCCN(Cc2ccccc2O)C1 (stereo unspecified)	none
COc1ccc(NC(=O)N2CC3(CCN(C(=O)Oc4ccccc4)CC3)C2)cc1	none

Screening data deposited in PubChem BioAssay by National Center for Advancing Translational Sciences (NCATS).
